# Screening data deposited in PubChem by National Center for Advancing Translational Sciences (NCATS).
# Pol eta inh-1: qHTS for Inhibitors of Polymerase Eta; DNA polymerase eta (Homo sapiens), Q9Y253; recombinant Pol eta, fluorescent DNA replication assay; Potency, µM (titrated, usually from 114 µM), without a hit: at the top dose activity change, negative = inhibition, hits mostly inhibitors; actives 1.2% (n = 390,000); note: potency is the fitted concentration of half-maximal effect; % is set by controls: 0 for no effect and ±100 for the full control effect
#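 Fluorescent replication assay: 50 nM final substrate added after a 15 min room-temperature compound preincubation with 10 nM enzyme. Signal taken at 0 min and again at 10 min.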
# POLI inh: qHTS for Inhibitors of Polymerase Iota. Pol iota fluorescent replication assay, 10 min. Potency, µM (doses to about 115 µM), without a hit: at the highest dose activity, negative = inhibition, usual class: inhibitors. actives 1% (n = 390,000); note: potency is the fitted concentration of half-maximal effect
# Target sequence (Q9UNA4 whole entry, looked up): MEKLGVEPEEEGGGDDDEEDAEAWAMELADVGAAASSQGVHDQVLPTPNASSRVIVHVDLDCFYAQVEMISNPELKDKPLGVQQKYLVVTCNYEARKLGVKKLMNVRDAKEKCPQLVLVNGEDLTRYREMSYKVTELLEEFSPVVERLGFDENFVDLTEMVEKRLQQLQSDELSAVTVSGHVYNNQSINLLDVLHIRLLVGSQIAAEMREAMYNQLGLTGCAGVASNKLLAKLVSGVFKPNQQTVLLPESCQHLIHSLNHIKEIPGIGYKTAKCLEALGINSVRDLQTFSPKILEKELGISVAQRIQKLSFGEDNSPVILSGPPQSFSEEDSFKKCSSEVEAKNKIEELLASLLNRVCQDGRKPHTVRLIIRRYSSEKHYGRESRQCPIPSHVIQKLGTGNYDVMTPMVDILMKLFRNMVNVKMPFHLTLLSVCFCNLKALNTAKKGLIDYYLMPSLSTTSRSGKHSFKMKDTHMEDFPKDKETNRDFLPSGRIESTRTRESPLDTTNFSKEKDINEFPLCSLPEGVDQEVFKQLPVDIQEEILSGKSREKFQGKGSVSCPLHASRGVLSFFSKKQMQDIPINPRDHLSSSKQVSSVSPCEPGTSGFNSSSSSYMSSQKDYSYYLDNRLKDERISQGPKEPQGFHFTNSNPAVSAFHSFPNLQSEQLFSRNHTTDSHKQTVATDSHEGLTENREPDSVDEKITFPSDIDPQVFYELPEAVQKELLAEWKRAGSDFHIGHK
#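 Fluorescent replication assay read twice, at 0 min and 10 min after adding 50 nM (final) substrate. Enzyme (10 nM) and compounds were first incubated 15 min at room temperature; enzyme-free buffer wells were negative controls.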
# Pol kappa inh-1: qHTS for Inhibitors of Polymerase Kappa; AID 588579, 2011; Potency, µM (titrated, usually from 107 µM), without a hit: at the highest dose activity, negative = inhibition, hits mostly inhibitors; purified Pol kappa, fluorescent DNA synthesis assay, 10 min; DNA polymerase kappa (Homo sapiens), Q9UBT6; actives 0.53% (n = 400,000); note: potency is the fitted concentration of half-maximal effect; % is set by controls: 0 for no effect and ±100 for the full control effect
#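 First, compounds were pin-transferred onto 10 nM Pol kappa. After 15 min at room temperature, substrate was added to 50 nM final. Fluorescence was then measured kinetically at 0 and 10 min.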
# Pol beta inh: qHTS Assay for Inhibitors of DNA Polymerase Beta | actives 1.3% (n = 340,000) | P06746 | Potency, µM (titrated, usually from 114 µM), for inactives: top-dose activity change, negative = inhibition, hits mostly inhibitors | Pol beta primer extension/strand displacement, fluorescence kinetic; note: potency is the fitted concentration of half-maximal effect; % is set by controls: 0 for no effect and ±100 for the full control effect
#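 Kinetic readout of DNA synthesis with strand displacement by Pol beta. Compound and 10 nM enzyme sit 15 min at room temperature; 50 nM substrate starts the reaction, read immediately and at 10 min.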
# FEN1 inh: qHTS Assay for the Inhibitors of Human Flap endonuclease 1 (FEN1) | actives 0.35% (n = 390,000) | Potency, µM (titrated, usually from 114 µM), for inactives: at the highest dose activity change, negative = inhibition, usual class: inhibitors | Recombinant FEN1 flap cleavage, fluorescence, 15 min | P39748; note: potency is the fitted concentration of half-maximal effect; % is set by controls: 0 for no effect and ±100 for the full control effect; nearly all actives have a fitted effect of over 65% in size
#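 FEN1 at 10 nM preincubated with compounds 15 min at room temperature, then flap DNA substrate added at 50 nM final. Signal read at 0 and 15 min; concentration-response fitted with four-parameter Hill equation.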
# WRN helicase inh: qHTS for Inhibitors of WRN Helicase | Bifunctional 3'-5' exonuclease/ATP-dependent helicase WRN (Homo sapiens), Q14191 | WRN helicase unwinding, fluorescent forked duplex, kinetic | Potency, µM (top dose mostly 114 µM), for inactives: at the top dose activity change, negative = inhibition, most hits filed as inhibitors | actives 0.46% (n = 360,000); note: potency is the fitted concentration of half-maximal effect; % is set by controls: 0 for no effect and ±100 for the full control effect; nearly all actives have a fitted effect of over 55% in size
#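 Fluorescence dequenching readout, ex 525 nm/em 598 nm, kinetic mode: forked duplex DNA (100 nM final) with adjacent fluorophore and quencher unwound by WRN (20 nM final) with 2 mM ATP. Compound preincubation 15 min, room temperature.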
# Pol iota confirm: qHTS for Inhibitors of Polymerase Iota: Confirmatory Assay for Cherry-picked Compounds; shares compounds with Pol kappa inh-1; Pol iota primer extension, TAMRA/BHQ fluorescence; Potency, µM, hits mostly inhibitors; actives 77% (n = 1,500); note: potency is the fitted concentration of half-maximal effect
# GALK confirm: Confirmation Assay for Inhibitors of Human Galactokinase (GALK); shares compounds with Pol eta inh-1; purified GALK, Kinase-Glo ATP depletion luminescence; actives 70% (n = 150); Potency, µM (doses to about 115 µM), without a hit: top-dose activity, negative = inhibition, actives largely listed as inhibitors
# Redox cycling: Confirmatory Assay for Inhibitors of Human Galactokinase (GALK): Phenol-HRP redox assay counterscreen; shares compounds with Pol eta inh-1; actives 40% (n = 150); Phenol red-HRP H2O2 redox cycling, absorbance 600 nm; Potency, µM (titrated, usually from 115 µM), for inactives: at the top dose activity change, negative = H2O2 signal, hits mostly inhibitors; AID 2035, 2009
# HEK293 viability: Secondary Assay for Inhibitors of Human Galactokinase (GALK): HEK-293 Cell Viability Assay | actives 10% (n = 170) | shares compounds with Pol eta inh-1 | AID 2547, 2010 | HEK-293 viability, ATP luminescence (CellTiter-Glo), 24/48 h | Potency, µM (highest dose often 46.1 µM), inactives show at the highest dose activity change, negative = cytotoxicity, usual class: inhibitors; note: potency is the fitted concentration of half-maximal effect; % is set by controls: 0 for no effect and ±100 for the full control effect
# Pol kappa inh-2: qHTS for Inhibitors of Polymerase Kappa: Confirmatory Assay for Cherry-picked Compounds; shares compounds with Pol eta inh-1; purified Pol-kappa, fluorescent strand-displacement substrate; Potency, µM, most hits filed as inhibitors; actives 76% (n = 920); note: potency is the fitted concentration of half-maximal effect
# Pol eta inh-2: qHTS for Inhibitors of Polymerase Eta: Confirmatory Assay for Cherry-picked Compounds; Pol eta primer extension, TAMRA/BHQ fluorescence, 10 min; actives 64% (n = 2,600); shares compounds with Pol eta inh-1; Potency, µM, hits mostly inhibitors; note: potency is the fitted concentration of half-maximal effect
# * = called active by the depositor; ? = inconclusive; · = not tested or not shown; [ ] = another dose, or the depositor's remark. The list is not random: actives were taken first. Their share in the collection is about 2.4%. Calls come from the whole dose curve; as a rule, active = well fitted curve in the direction sought with a large enough effect; inconclusive = small, poorly fitted or top-dose-only effect, or another doubt; inactive = no such curve, though single readings can be large; an effect the other way counts as inactive or inconclusive.
SMILES,Pol eta inh-1,POLI inh,Pol kappa inh-1,Pol beta inh,FEN1 inh,WRN helicase inh,Pol iota confirm,Pol eta inh-2,others
Nc1nnc(CC(=O)N/N=C/c2cccc([N+](=O)[O-])c2)s1,-20%,12%,-4%,30%,-5%,-37%,·,·,
N#CC(C#N)=Cc1cccn1-c1ccc(C(=O)O)cc1,10µM*,18µM*,40µM*,5µM*,-17%,56µM*,19*,27*,Pol kappa inh-2=17*
COc1ccc2oc(=Nc3ccc(C(=O)O)cc3)c(C(=O)NCc3ccco3)cc2c1,-31%,-8%,-2%,28%,15%,-7%,·,·,
Cc1c(C(=O)O)sc2nc(CSc3ncc(C(F)(F)F)cc3Cl)[nH]c(=O)c12,32µM*,?,-19%,40µM*,-20%,-19%,?,67*,
O=C1NC(=O)c2c1c(-c1ccccc1)cc1[nH]c3ccc(O)cc3c21,·,·,12%[60.1 µM],·,·,·,·,·,
Cc1ccccc1NC(=O)CSc1ccsc1[N+](=O)[O-],2.8µM*,11µM*,35µM*,20µM*,?,50µM*,19*,17*,
Cc1ccccc1-c1nnnn1C1CCS(=O)(=O)C1 (centres undefined),5%,-17%,9%,-29%,30%,0%,·,·,
COc1ccccc1Nc1cc2ccccc2c(=O)[nH]1,·,·,·,·,·,·,42*,27*,
O=C1/C(=C\c2cc(Cl)c(O)c(Cl)c2)SC(=S)N1Cc1ccccc1,50µM*,10µM*,-28%,?,50µM*,11µM*,84*,·,GALK confirm=27µM*;Redox cycling=5%;HEK293 viability=?
O=C(O)CCCCCN1C(=O)/C(=C\c2cn(-c3ccccc3)nc2-c2cccs2)SC1=S,45µM*,?,?,-68%,-5%,-16%[11.6 µM],34*,?,
Cc1cccc(OCC(=O)Nc2ccc3c(c2)nc(CCNC(=O)c2ccco2)n3C)c1,5%,-5%,-14%,-4%,9%,·,·,·,
Cc1cc(F)ccc1NC(=O)C1CCCN(C(=O)c2cnn(-c3ccccc3)c2-n2cccc2)C1 (centres undefined),-9%,20%,-13%,12%,-1%,·,·,·,
Cc1ccccc1NC(=O)C(Cc1ccccc1)N1Cc2ccccc2C1=O (centres undefined),13%,-12%,0%,19%,-4%,·,·,·,
COc1cc(OC)c(NC2(c3ccccc3)C(=O)c3ccccc3C2=O)cc1Cl,-15%,-7%,-5%,2%,10%,·,·,·,
C=C1CCN(C(Cc2ccccc2)C(=O)O)S(=O)(=O)c2ccccc21 (centres undefined),·,-11%,5%,·,-2%,·,·,·,
c1cncc(-c2cncnc2NCc2cccs2)c1,·,·,5%[60.1 µM],·,·,·,·,·,
Cc1ccc(CCNC(=O)c2ccc(CNS(=O)(=O)c3ccc(F)cc3)cc2)cc1,7%,10%,-11%[60.1 µM],0%,-1%,·,·,·,
CCCCCCCCCC(=O)O,-8%,19%,11%,·,-9%,4%,·,·,
O=C(O)c1ccc(-n2c(-c3cc(C4CC4)[nH]n3)n[nH]c2=S)cc1,-8%,-12%,-6%,10%,-3%,-1%,·,·,
CCOC(=O)c1ccc(N2C(=O)c3n[nH]c(-c4cccs4)c3C2c2cccc(OC)c2)cc1 (centres undefined),-24%,-15%,-3%,0%,-1%,·,·,·,
CC(C)OC(=O)C(C(=O)C(F)(F)F)c1cc(NS(=O)(=O)c2ccc3ccccc3c2)c2ccccc2c1O (centres undefined),?,?,-15%,-6%,?,?,·,·,GALK confirm=?;Redox cycling=-1%;HEK293 viability=-14%
NC(=O)C1CCN(C2=C(Cl)C(=O)c3ccccc3C2=O)CC1,6.3µM*,2.8µM*,-9%,?,?,-23%[57.1 µM],42*,21*,GALK confirm=19µM*;Redox cycling=24µM*;HEK293 viability=?
CCCC12CN3CC(CCC)(CN(C1)C3c1c[nH]c3ccccc13)C2=O (centres undefined),-14%,1%,-8%[60.1 µM],?,-11%,·,·,·,
COc1ccc(-c2cnnc(N/N=C/c3ccc(O)c(O)c3)n2)cc1,20µM*,8.9µM*,25µM*,3.5µM*,?,?,47*,30*,
COc1ccc(N2Cc3cccc(C(=O)N4CCN(C(=O)c5ccco5)CC4)c3C2=O)cc1,5.6µM*,?,?,10µM*,-13%,50µM*,38*,60*,Pol kappa inh-2=42*
O=Cc1cccc(C=O)c1,·,-1%,-3%,·,-3%,·,·,·,
Cc1ccc(S(=O)(=O)N2[C@@H](c3ccc(C(C)(C)C)cc3)C(C(=O)O)=CC[C@H]2c2ccc(Cl)cc2)cc1,79µM*,?,?,·,-10%,?,?,?,Pol kappa inh-2=67*
O=C(O)C1CCCCC1C(=O)Nc1cccc(Br)c1 (centres undefined),13µM*,45µM*,?,·,-6%,50µM*,75*,38*,Pol kappa inh-2=19*
